PLK1 kinase inh: human PLK1 kinase inhibitors, primary screen, biochemical, TR-FRET; Serine/threonine-protein kinase PLK1 (Homo sapiens), P53350; 97,000 compounds, 0.53% hits; inhibition, % at 10 µM; AID 619, 2007; recombinant PLK1 kinase, TR-FRET peptide phosphorylation;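 active = inhibition of 50% or more in the single-concentration screen; inactive = inhibition below 50%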;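 also: 0% = DMSO max control and 100% = H-89 dihydrochloride min control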
Target sequence (P53350 whole entry, looked up): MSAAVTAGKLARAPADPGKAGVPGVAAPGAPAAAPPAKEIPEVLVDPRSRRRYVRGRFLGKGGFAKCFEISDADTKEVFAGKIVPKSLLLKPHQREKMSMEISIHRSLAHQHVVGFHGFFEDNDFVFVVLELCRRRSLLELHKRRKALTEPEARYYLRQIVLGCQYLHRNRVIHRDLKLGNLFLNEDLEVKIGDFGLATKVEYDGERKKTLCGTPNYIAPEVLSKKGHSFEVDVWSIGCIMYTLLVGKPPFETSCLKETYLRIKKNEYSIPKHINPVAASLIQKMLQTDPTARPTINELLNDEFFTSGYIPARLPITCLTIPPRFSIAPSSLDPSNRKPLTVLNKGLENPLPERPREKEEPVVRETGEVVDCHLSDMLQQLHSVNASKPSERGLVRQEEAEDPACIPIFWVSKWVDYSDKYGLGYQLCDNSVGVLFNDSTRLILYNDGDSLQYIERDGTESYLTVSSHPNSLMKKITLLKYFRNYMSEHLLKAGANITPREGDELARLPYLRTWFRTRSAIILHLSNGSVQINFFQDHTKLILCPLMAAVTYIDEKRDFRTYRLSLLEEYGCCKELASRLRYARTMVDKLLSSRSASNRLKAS
CYP2C9 activ: human CYP2C9 activators, primary screen, biochemical, luminescence | recombinant CYP2C9, luciferin-H conversion; active compounds read high; factor 1 = untreated enzyme, 0 = blocked | activation factor at 5 µM | Cytochrome P450 2C9 (Homo sapiens), P11712 | 96,000 compounds, 1.4% hits;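 active = activation factor of 2 or more for CYP2C9 at a 5 µM dose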;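 also: 0 = sulfaphenazole-blocked wells and 1 = vehicle-only wells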
CYP2C19 activ: human CYP2C19 activators, primary screen, biochemical, luminescence. Cytochrome P450 2C19 (Homo sapiens), P33261. recombinant CYP2C19, luciferin-H EGE luminescence; active compounds read high; 0 = fully inhibited enzyme, 1 = untreated enzyme. activation factor at 5 µM. 96,000 tested, under 10 active;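 active = activation factor of at least 2 at 5 µM in the primary screen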;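 also: 0 = wells with 2.5 mM tranylcypromine and 1 = vehicle-only wells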
CYP2C19 inhib: blockers of cytochrome P450 2C19 activity – biochemical, luminescence, ADME assay, primary screen; CYP2C19 Supersomes, luciferin-H EGE luminescence, 30 min; inhibition, % at 5 µM; 96,000 compounds, 21% hits; AID 778, 2007;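 active = CYP2C19 inhibition above a set limit at 5 µM in the primary screen, cut at about 50% in these data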;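 also: plate controls were negative control wells for no effect and 2.5 mM tranylcypromine positive control for full effect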
PLK1 PBD inh: Plk1 polo box domain binding inhibitors, primary screen, biochemical, fluorescence polarization. Serine/threonine-protein kinase PLK1 (Homo sapiens), P53350. 97,000 compounds, 0.13% hits. inhibition, %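 (tested at about 20 µM)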. AID 693, 2007. Plk1 PBD phosphopeptide binding; in the data active = inhibition above about 34%, passing the limit was not always enough
CYP2C9 inhib: blockers of cytochrome P450 2C9 activity – biochemical, luminescence, ADME assay, primary screen. P11712. CYP2C9 Supersomes, luciferin-H conversion. inhibition, % at 5 µM. 96,000 compounds, 20% hits. AID 777, 2007;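 active = blocking of liver enzyme CYP2C9 beyond about 50% at 5 µM, limit read from the data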
Starred values were filed as active, the others as inactive; . = no result shown. Shown are actives, neighbours in structure and some others; about 28% of the full set was active somewhere.

SMILES	PLK1 kinase inh	CYP2C9 activ	CYP2C19 activ	CYP2C19 inhib	PLK1 PBD inh	CYP2C9 inhib
CN1CCN(C(=O)CCCOc2ccc(Cl)cc2Cl)CC1	-8	1.3	0.3	67*	4	-25
Cc1ccc(C(=O)Cn2nnc3ccccc32)cc1C	-5	0.9	0.9	12	5	13
CCCc1cc(C(=O)Nc2c(C)n(C)n(-c3ccccc3)c2=O)no1	-1	0.8	0.9	10	8	22
CCn1nc(C(=O)OC2CCOC2=O)c2ccccc2c1=O (stereo not given)	-15	0.8	1	5	10	17
Cc1cc(Cl)ccc1OCCCC(=O)N1CCN(C(=O)c2ccco2)CC1	-7	0.7	0.4	65*	7	27
Cn1c(=O)c2c(n(Cc3ccccc3)c1=O)NC(=O)C2CC(=O)NCc1cccc(Cl)c1 (stereo not given)	-12	0.6	0.9	8	-14	36
COc1ccccc1C1NC(=O)CS1 (stereo not given)	-4	1.1	1	-5	7	-11
CCOC(=O)CC1=C(C(=O)OCC)C(c2ccc(C)o2)C(C#N)=C(N)O1 (stereo not given)	3	0.7	0.1	94*	-8	31
O=Cc1c(-[n+]2ccccc2)nc([O-])n1-c1ccccc1	-5	1.8	1.1	-6	-26	-82
COc1ccc(C(=O)NC2CCCCC2)cc1S(=O)(=O)N1CCCC1	-2	0.5	0.7	31	-20	53*
CCOC(=O)c1c(NC(=O)CSc2nnc(-c3cccnc3)o2)sc(C(C)=O)c1C	1	0.3	0.9	14	11	65*
CCCCNc1nc(N(C)c2ccccc2)nc(-n2ccnc2)n1	-6	0.2	0.1	85*	-6	84*
CCOC(=O)c1oc2ccc(Br)cc2c1CSc1nnc(C)s1	-12	0.4	0.5	54*	24	59*
O=C(c1ccco1)N1CCN(S(=O)(=O)c2ccc(S(=O)(=O)NC3CCCC3)cc2)CC1	-15	0.9	1	-5	17	14
O=C(NCCO)c1cccc(Cl)c1	-1	0.8	0.8	18	2	19
Cc1cc(NC(=O)C2CCCN(S(=O)(=O)c3cnc[nH]3)C2)ccc1Br (stereo not given)	0	0.1	0	97*	2	94*
C/C=C/c1ccc(OCCn2cncn2)c(OC)c1	1	0.6	0.4	65*	-3	40
O=C(CSCc1nc2ccccc2[nH]1)N1CCN(c2cccc(Cl)c2)CC1	-9	0.6	0.8	18	-3	36
CCn1cc(C(=O)NCCN(C)CCc2ccccc2)c(=O)c2cc(S(=O)(=O)N(C)C)ccc21	-16	0.3	0.6	37	-5	75*
O=C(COC(=O)c1ccccc1NC(=O)c1ccco1)Nc1ncc(Cl)cc1Cl	1	0.4	0.7	28	8	64*
C/C(=N\OC(=O)c1ccc(Cl)cc1)c1sc(-c2ccccc2)nc1C	-9	1	1	-1	16	-2
COc1cc(-c2nc3ccc4ccccc4c3c3c2CCC3)cc(OC)c1OC	-10	0.9	0.9	8	-31	8
CN(C)/C=C1/Sc2ccccc2C1=O	-7	1	1.1	-9	1	3
CSc1nc(Oc2ccc(F)cc2F)cc(C(F)(F)F)n1	-10	0.9	1	0	-26	6
COc1ccc(-c2nnc3sc(COc4ccccc4)nn23)cc1	.	0.7	0.6	36	.	26
SMILES	PLK1 kinase inh	CYP2C9 activ	CYP2C19 activ	CYP2C19 inhib	PLK1 PBD inh	CYP2C9 inhib
O=C(CSc1nnc2c3cc(F)ccc3nc(-c3ccccc3)n12)N1CCOCC1	-1	.	.	.	-6	.
CSc1cccc(NC(=O)c2ccco2)c1	-6	1.2	0.4	58*	-3	-16
CCCCn1nnc(NC(=O)CCC)n1	-2	1.1	1.1	-9	-16	-11
CCOc1ccc(N(CC(=O)OC)S(=O)(=O)c2ccc3c(c2)n(C)c(=O)c(=O)n3C)cc1	-5	0.4	0.9	11	13	56*
COc1cc2c(=O)n(CC3CCCO3)c(=O)n(CC(=O)Nc3cccc(Cl)c3)c2cc1OC (stereo not given)	-3	0.2	0.4	63*	1	85*
CCOC(=O)c1c(-c2ccc(C)o2)csc1NC(=O)CN1CCN(CC)CC1	-11	0.9	1	0	-25	7
COc1ccccc1C(=O)NCc1ccc2c(c1)OCO2	.	0.5	0	95*	.	52*
CC(C)OC(=O)CSc1nnnn1-c1ccc2c(c1)OCCO2	-8	1.2	0.3	75*	0	-22
O=C1CC(c2ccc(Cl)cc2)CC(O)=C1C=NCc1ccc(Cl)c(Cl)c1 (stereo not given)	-13	0.6	0.8	20	7	40
Cc1ccc2cc(C#N)c(NCc3ccco3)nc2c1	-6	0.5	0.6	40	15	45
Cc1ccc(S(=O)(=O)Cc2ccc(C(=O)N3CCCCCC3)o2)cc1	-8	0.7	0.7	31	21	28
Cc1cccc(Nc2nc(-c3c(C)nc4ccccn34)cs2)c1	-6	0.4	0.7	33	5	61*
Cc1cc(N2CCN(c3ccccc3)CC2)n2c(n1)nc1ccccc12	-9	0.3	0.5	50	0	67*
COc1cc(C=O)ccc1OCCOCCOc1ccccc1Cl	0	0.7	0.7	28	-10	28
O=C(CSc1nc2c(sc3ccccc32)c(=O)n1Cc1ccco1)NCC1CCCO1 (stereo not given)	-8	0.3	0.5	51*	-20	68*
Cc1nc2ncnn2c(C)c1CCC(=O)N1CCOCC1	-18	1	1.1	-14	42	-2
O=C(NCC(c1cccnc1)N1CCN(c2ccccc2)CC1)c1ccc2c(c1)OCO2 (stereo not given)	1	0.2	0.4	59*	-27	76*
CCn1c(SCc2ccc(C(=O)Nc3cc(C)cc(C)c3)cc2)nnc1-c1ccncc1	-4	0.6	0.6	44	4	42
COc1ccc(N=c2scc(-c3ccc(OC)cc3)n2CCO)cc1	-6	.	.	.	15	.
COc1ccc(-c2nnc3ccc(SC)nn23)cc1	-7	0.9	1	2	9	15
COc1ccccc1NC(=O)CSc1nc(C)c2c(c1C#N)CCCC2	-7	0.8	0.8	22	-13	19
